The target of the assay is Calcium and integrin-binding protein 1 (Homo sapiens) (UniProt Q99828). Briefly: Primary qHTS for Identification of Calcium Integrin Binding Protein 1 (CIB1) Competitor (AID 1508620).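 Further: GST tagged CIB1 binding a fluorescein labelled alphaIIb integrin peptide tracer; top concentration of the series differs between compounds.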 The procedure, abridged:
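Fluorescence polarization competition: CIB1-GST (1 uM final) preincubated with compound 15 min at room temperature, then FITC-labeled alphaIIb peptide (100 nM final) added for another 15 min. Polarization read at Ex 480/Em 540.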
Background: qHTS replaces the single test concentration by a dilution series.

Results filed as inconclusive are left out. A call without a number means that no potency is given here. Unmarked numbers belong to inactive results. Active and inactive are the calls of the source. The call rests on the fitted dose curve; in most records, active means well fitted inhibition curve with a large enough effect; inconclusive means small, poorly fitted or top-dose-only effect; inactive means flat fitted curve, though single readings scatter.

Chain of Calcium and integrin-binding protein 1 (Homo sapiens) (Q99828 whole entry, looked up): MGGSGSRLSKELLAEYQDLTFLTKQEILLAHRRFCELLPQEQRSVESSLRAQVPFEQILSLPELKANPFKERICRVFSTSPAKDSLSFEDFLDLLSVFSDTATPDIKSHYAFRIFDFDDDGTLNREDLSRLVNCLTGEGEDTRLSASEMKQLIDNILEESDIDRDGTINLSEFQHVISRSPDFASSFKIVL

In the case of `NC(N)=NC(=O)c1cnn(-c2cccc3ncccc23)c1C1CC1`, the Potency entry is “inactive”.
The same measure, in the same setting: under `O=[N+]([O-])c1ccc(Oc2ccc3c(c2)CCC(c2ccccc2)O3)nc1` (stereo not given) stands “inactive”; under `CCn1nc(C2CCN(C(=O)CCO)CC2)nc1-c1cnc(N)c(-c2nnc(C(C)(C)C)o2)n1`, “inactive”; under `Cc1[nH]c2ccccc2c1CCNCc1ccc(/C=C/C(=O)NO)cc1`, “inactive”.
The same measure, in the same setting: under `NC(=O)c1cccc2[nH]c(-c3ccc(C4CCCN4)cc3F)nc12` (stereo not given) stands “inactive”.
Turning to `Cc1cc(C(C)Nc2ccccc2C(=O)O)c2nc(N3CCOCC3)cc(=O)n2c1` (stereo not given), the Potency result was “inactive”.
Consider `COc1cc(C(=O)NCC2(N(C)C)CCCC2)cc(OC)c1OCc1ccccc1`, for which the Potency result was “inactive”.
For the molecule `COc1ccc(CN2CCN(C(=O)CCNC(=O)c3ccc(C(C)(C)C)cc3)CC2)cc1`, the Potency entry was “inactive”.
For the molecule `O=C(NCc1ccccc1-c1ccccc1C(=O)NCCc1ccccn1)OCc1ccccc1`, the Potency entry is “inactive”.
As for `CC(=O)O[C@@H]1[C@H](O[C@@H]2O[C@@H](CO)[C@H](O)[C@H]2O)[C@@H](O[C@@H]2O[C@@H](C)[C@H](O[C@@H]3OC[C@@H](O)[C@H](O)[C@H]3O)[C@@H](O)[C@H]2O)[C@H](OC(=O)[C@]23CCC(C)(C)C[C@H]2C2=CCC4[C@@]5(C)CC[C@H](O[C@@H]6O[C@H](C(=O)O)[C@@H](O)[C@H](O)[C@H]6O[C@@H]6O[C@H](CO)[C@H](O)[C@H](O)[C@H]6O)[C@@](C)(C=O)C5CC[C@@]4(C)[C@]2(C)C[C@H]3O)O[C@@H]1C` (stereo not given in full), the activity change, negative = inhibition is 1.08% [at 12.4 µM].
As for `C[C@@]12C(=O)N(c3ccc(C(=O)Nc4cccc5cccnc45)cc3)C(=O)[C@@H]1[C@@H]1C=C[C@H]2C1`, the Potency entry was “inactive”.
With `COc1cc2ncnc(Nc3ccc(F)c(Cl)c3)c2cc1O`, the Potency entry was “inactive”.
Same read-out and setting: under `C#CCOc1ccc2c(c1)c(-c1ccc(C(C)C)cc1)nc(=O)n2C(C)C` stands “inactive”; under `CN(C)[C@@H]1CCc2[nH]c3ccc(NC(=O)c4ccc(F)cc4)cc3c2C1`, “inactive”; under `CC(C)=CCc1cc2c(cc1O)OC[C@H]1c3ccc(O)cc3O[C@@H]21`, “inactive”.
Consider `OC1CCC(Nc2nc(-c3ccccc3)nc3[nH]ccc23)CC1` (stereo not given), for which the Potency entry is “inactive”.
On the same count and under the same terms, in the case of `O=C1C(Cc2ccc(O)cc2)N2C(=O)CCN(C(=O)NCc3ccccc3)C2CN1Cc1cccc2ccccc12` (stereo not given) it was “inactive”.
The same measure, in the same setting: under `C=CC(=O)Nc1cc(-n2c(=O)ccc3cnc4ccc(-c5ccc(NS(C)(=O)=O)cc5)cc4c32)ccc1C` stands “inactive”; under `Cc1ccc(C)c(NS(=O)(=O)c2cc(C(=O)Nc3ccccc3-c3ccccc3)ccc2C)c1`, “inactive”; under `CC(C)n1cnc2c(-c3cnc(N)nc3)nc(N3CCOCC3)nc21`, “inactive”.
Same read-out and setting: in the case of `Cc1cc2sc(NC(=O)Cc3ccccc3)nc2cc1Cl` it was “inactive”.
As to `CCc1c[nH]c2ncnc(N3CC[C@](N)(CNC(=O)c4ccc(F)cc4F)C3)c12`, the Potency result was “inactive”.
For `COc1ccccc1N1CCN(CC(C(=O)NC(C)(C)C)c2ccccc2)CC1` (stereo not given), the Potency entry was “inactive”.
Turning to `O=C(Nc1nnc(-c2ccc3c(c2)OCCO3)o1)C1CCCCC1`, the Potency result was “inactive”.
On the same count and under the same terms, in the case of `N#CC(CCCN1CCC(O)(c2ccc(Cl)cc2)CC1)(c1ccccc1)c1ccccc1` it was “inactive”; in that of `Cc1nc(N2CCN(C(=O)c3ccco3)CC2)c2c3c(sc2n1)CCCC3`, “inactive”; in that of `COc1ccc(-c2cc3onc(-c4ccncc4)c3c(=O)n2C)cc1`, “inactive”.
`O=C(NC1(c2ccccc2)CC1)c1c(CN2CCC(N3CCCCC3)CC2)c(-c2cccc(C(F)(F)F)c2)nc2cc(Br)ccc12`: the Potency entry was “inactive”.
Turning to `C=C1C(=O)O[C@@H]2C=C(COC(C)=O)CC/C=C(\CO)CC[C@@H]12`, the Potency result was “inactive”.
On the same count and under the same terms, in the case of `CC(=O)O[C@H]1C[C@H](OC(C)=O)[C@]2(C)[C@H](CC[C@@]34O[C@@H]3C3=C(C)C(=O)O[C@@H]3C[C@H]42)C1(C)C` it was “inactive”; in that of `COc1cc(/C=C/C(=O)NCCn2c(C(F)(F)F)cc3ccccc32)cc(OC)c1OC`, “inactive”.
Still for that read-out and setting: under `CC1(C=O)CCCC2(C)C1CCC13CC(CO)C(CCC12)C3` (stereo not given) stands “inactive”.
As to `C=C(CCC1C(C)(O)CCC2C(C)(C)C(O)CCC12C)C(O)CO` (stereo not given), the Potency result was “inactive”.
As for `CCCCCCCOc1cc2c(cc1/C(C)=C/c1ccc(C(=O)O)cc1)C(C)(C)CCS2(=O)=O`, the Potency entry is “inactive”.
For `CC(=O)N[C@H]1[C@H](O[C@H]2CC[C@@]3(C)C(CC[C@]4(C)C3CC=C3C5CC(C)(C)CC[C@]5(C(=O)O)C(O)C[C@]34C)C2(C)C)O[C@H](CO[C@@H]2O[C@H](C)[C@H](O)[C@H](O)[C@H]2O[C@@H]2OC[C@@H](O)[C@H](O)[C@H]2O)[C@@H](O)[C@@H]1O` (stereo not given in full), the Potency result was “inactive”.

The values above are taken from PubChem BioAssay (NCATS).
